# In the supplement of paper PMC3724861:
# This excerpt belongs to a sample that is enriched for hits. No count for the full screen is at hand.
# System: T1, Caupolican (Caup) homeodomain DNA-binding domain
# T1 sequence: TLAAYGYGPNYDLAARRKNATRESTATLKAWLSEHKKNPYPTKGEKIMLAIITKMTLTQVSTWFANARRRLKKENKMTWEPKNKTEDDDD
# Assay: PBM E-score (8-mer, recovered from the published 9-mer minima) (E-score (dimensionless, -0.5 to 0.5)); Drosophila protein; higher = stronger relative binding preference, active = 0.31 or more
# Outline: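 Caup's homeodomain DNA-binding domain (residues 214-303) was made by in vitro transcription and translation and applied at 100 nM to custom-designed protein binding microarrays. Each value is an enrichment score that gives relative binding preference for a short DNA word, with higher meaning stronger. The 8-mer values were recovered from published 9-mer scores, each of which was the minimum of its two constituent 8-mer scores. A cutoff of 0.31 marks candidate sites.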
row,Sequence,PBM E-score
1,GTGTCAAA,0.294 (inactive)
2,ATCAACAG,0.109 (inactive)
3,CATGGGAC,0.151 (inactive)
4,ATTGGGAG,-0.0672 (inactive)
5,AAATGCAT,0.0673 (inactive)
6,GAACTACA,0.314 (active)
7,CCTATGTA,0.318 (active)
8,CTGTAAAA,0.121 (inactive)
9,CTTGCGCA,-0.0025 (inactive)
10,TGATGACA,0.279 (inactive)
11,ATCATGGC,-0.0613 (inactive)
12,CGCATGTA,0.352 (active)
13,AGCGAGCT,-0.108 (inactive)
14,ATCATGTC,≥ 0.42 (active)
15,GCTTAAAA,-0.0795 (inactive)
16,CGCGTAGC,-0.153 (inactive)
17,GCCATGGC,-0.246 (inactive)
18,AAAACGTG,0.0311 (inactive)
19,CCCGTTAC,0.0202 (inactive)
20,AATTACCA,0.184 (inactive)
21,AAGAGAGA,-0.0648 (inactive)
22,ACCTCGCC,-0.212 (inactive)
23,ACCATGAC,0.0507 (inactive)
24,CAAACATG,0.391 (active)
25,CGCTCAGC,-0.138 (inactive)
26,ACTATGTG,0.131 (inactive)

row,Sequence,PBM E-score
1,ATGTCATG,0.353 (active)
2,CTGTCCCC,-0.0725 (inactive)
3,CGACAAGC,0.224 (inactive)
4,ATATCTAC,0.166 (inactive)
5,ATGTTTTA,0.369 (active)
6,AATAAATA,0.202 (inactive)
7,CGTGTTAC,0.282 (inactive)
8,CCCCAAAC,-0.0197 (inactive)
9,CCGATGTA,0.159 (inactive)
10,TACACATA,0.343 (active)
11,AGCATGGA,0.0568 (inactive)
12,AGCTATAG,-0.0145 (inactive)
13,AGTTGTCC,0.235 (inactive)
14,ACATGACC,0.303 (inactive)
15,GTCTTGTA,0.352 (active)
16,GCATGCTA,0.0372 (inactive)
17,AAGCCTGC,-0.156 (inactive)
18,AGCGTACC,-0.17 (inactive)
19,TGAGTACA,0.265 (inactive)
20,CTGTACCA,0.186 (inactive)
21,ATATTACA,0.35 (active)
22,ATATGCGA,0.0126 (inactive)
23,GATGTCAC,0.294 (inactive)
24,ACACGGAT,0.339 (active)
25,GACGCGTC,-0.0916 (inactive)
26,AAACATTC,0.209 (inactive)

row,Sequence,PBM E-score
1,ACATGCAT,0.376 (active)
2,GTGTTCGA,0.236 (inactive)
3,CAATGACA,0.293 (inactive)
4,AATGTTGT,0.368 (active)
5,TATGTACA,0.427 (active)
6,GAACACCA,0.195 (inactive)
7,GCAGTGAC,-0.0444 (inactive)
8,CTTGTGCA,0.18 (inactive)
9,ACCGTCCT,-0.0635 (inactive)
10,GAAACTGC,-0.184 (inactive)
11,GAGTTTGA,0.0834 (inactive)
12,GCAAGTCC,-0.0418 (inactive)
13,AACATGTT,0.45 (active)
14,ATCTGTTG,0.128 (inactive)
15,ACCATGCT,0.14 (inactive)
16,CTCTCAGC,-0.19 (inactive)
17,ATAGACTA,0.115 (inactive)
18,CCTGTCTA,0.0989 (inactive)
19,GAACAATA,0.166 (inactive)
20,ATCGACGG,-0.105 (inactive)
21,ACCTCCGA,-0.0504 (inactive)
22,GTTACAAC,0.303 (inactive)
23,ATCTTCGG,0.00377 (inactive)
24,CCGGGTCA,-0.18 (inactive)
25,AAGTGGAC,-0.00011 (inactive)
26,CACGTGAA,0.00852 (inactive)

row,Sequence,PBM E-score
1,GCATGAAC,0.104 (inactive)
2,CTGTCAAA,0.164 (inactive)
3,GGCATGTA,0.378 (active)
4,GAGTAGTA,0.0893 (inactive)
5,GCCCTGCA,-0.173 (inactive)
6,CTCGTGAA,0.027 (inactive)
7,ACACATAA,0.291 (inactive)
8,CACATCGA,0.0459 (inactive)
9,GCTTGTAA,0.384 (active)
10,AGCGAGAC,-0.0966 (inactive)
11,CTGTACTA,0.156 (inactive)
12,CATTACAA,0.288 (inactive)
13,ACAACACG,0.387 (active)
14,ATGTAGTG,0.27 (inactive)
15,GAATTATA,0.109 (inactive)
16,TAGCAAGA,0.142 (inactive)
17,CGTAGTAA,0.145 (inactive)
18,GTTTCAAA,0.0987 (inactive)
19,ACATCATA,0.318 (active)
20,ATCGTACC,-0.0488 (inactive)
21,ATAACATA,0.356 (active)
22,CCAGACAC,0.05 (inactive)
23,ATCGAAAC,-0.0231 (inactive)
24,ATAACACG,≥ 0.334 (active)
25,GTTAGGAA,0.0363 (inactive)
26,ATCCAGAC,-0.00977 (inactive)

row,Sequence,PBM E-score
1,GTGACAAC,0.303 (inactive)
2,ACGTCGAG,-0.0187 (inactive)
3,ACATGTCG,0.416 (active)
4,ACAAACCT,0.0926 (inactive)
5,ACGTACAT,0.337 (active)
6,ATGTAAGG,0.303 (inactive)
7,ATAACAAG,≥ 0.373 (active)
8,ACGAACAA,0.298 (inactive)
9,AAATGTAG,0.0799 (inactive)
10,AGACATTA,0.201 (inactive)
11,ACGCTGTC,0.0456 (inactive)
12,AATTACAC,0.299 (inactive)
13,CTGTTTGA,0.188 (inactive)
14,GTACACAC,0.331 (active)
15,GTACCGTA,0.0122 (inactive)
16,CGACATGC,0.386 (active)
17,TCATGACA,0.313 (active)
18,ACGTTCAT,0.101 (inactive)
19,GCCTGGCC,-0.292 (inactive)
20,CCAGTACC,-0.0496 (inactive)
21,ACGCAACA,0.215 (inactive)
22,CACACATA,0.164 (inactive)
23,CTAGTACC,0.201 (inactive)
24,TCTCACAA,0.048 (inactive)
25,GTACAATA,0.306 (inactive)
26,CTGTACGC,0.037 (inactive)

row,Sequence,PBM E-score
1,ATATGTTC,0.347 (active)
2,ATTAGAGG,-0.11 (inactive)
3,GCGTAACA,0.221 (inactive)
4,CCTCCAAG,-0.0978 (inactive)
5,ACAACACT,0.326 (active)
6,CCTACACG,0.18 (inactive)
7,CGTCTAAG,-0.13 (inactive)
8,AGGTATAA,0.0486 (inactive)
9,CAATGACC,0.065 (inactive)
10,GAATCCCC,-0.127 (inactive)
11,GGTTGTTA,0.324 (active)
12,GTCGTGTA,0.386 (active)
13,GTGATGAA,0.0845 (inactive)
14,GTAGTATA,0.219 (inactive)
15,ACAAGTAC,0.35 (active)
16,ATTGCGAC,0.0529 (inactive)
17,CATGTTCC,0.409 (active)
18,GACAAGCC,0.212 (inactive)
19,CTGCCGTC,-0.128 (inactive)
20,AGCAACAA,0.182 (inactive)
21,GAGTGTAA,0.11 (inactive)
22,CTGTACGA,0.203 (inactive)
23,GATTTGCC,-0.0122 (inactive)
24,ATTACAAG,≥ 0.427 (active)
25,CACATTAC,0.141 (inactive)
26,ACAAGCAA,0.341 (active)

row,Sequence,PBM E-score
1,GTTGAGTA,0.128 (inactive)
2,AATGAACC,-0.0632 (inactive)
3,GACTACAA,0.222 (inactive)
4,ACCATGGC,0.0502 (inactive)
5,AACATCTA,0.252 (inactive)
6,ACTTCGAT,0.0903 (inactive)
7,ATTACAGG,0.244 (inactive)
8,ACGACAGT,0.094 (inactive)
9,AATTGAGT,0.131 (inactive)
10,AACATGAA,0.387 (active)
11,GTCTACAA,0.185 (inactive)
12,GGTGTAAC,0.205 (inactive)
13,ACCGTGGA,-0.107 (inactive)
14,CCATGTTA,0.406 (active)
15,AGAACAAC,0.229 (inactive)
16,ACACAGCT,0.109 (inactive)
17,ACTCCGAG,-0.0336 (inactive)
18,ATGCCGGC,-0.134 (inactive)
19,ATCCGCGG,-0.111 (inactive)
20,ATTTGACA,0.347 (active)
21,AAATGTCC,0.126 (inactive)
22,CGATGTGC,-0.0367 (inactive)
23,ATAGCTTC,-0.0833 (inactive)
24,ATCATGCA,0.103 (inactive)
25,ATAGACAT,0.321 (active)
26,GAGATGGA,-0.0584 (inactive)

row,Sequence,PBM E-score
1,GGAGTGGA,-0.133 (inactive)
2,AATCCCCC,-0.256 (inactive)
3,CAACAACC,0.238 (inactive)
4,CTGAACAC,0.235 (inactive)
5,CTACATAC,0.286 (inactive)
6,ACTTACAC,0.245 (inactive)
7,AAGTTGAC,0.0758 (inactive)
8,AAAACATT,0.252 (inactive)
9,TCCATACA,0.139 (inactive)
10,AAGCGGAT,-0.113 (inactive)
11,AACATATG,≥ 0.356 (active)
12,AAGTTACA,0.261 (inactive)
13,CTATTAGC,0.0355 (inactive)
14,ACACCGTC,0.0118 (inactive)
15,CAACGCAA,0.0313 (inactive)
16,CAAATGTC,0.141 (inactive)
17,ACATGCGG,0.195 (inactive)
18,AACATTGT,≥ 0.347 (active)
19,CACTCTGA,0.0251 (inactive)
20,AGTTCAAC,0.0449 (inactive)
21,AGACCCAA,-0.131 (inactive)
22,CAACAAGA,0.241 (inactive)
23,CATAGGTA,0.0694 (inactive)
24,GGAGCCGA,-0.213 (inactive)
25,ATAATCAG,0.101 (inactive)
26,ACGTGGTA,0.132 (inactive)

row,Sequence,PBM E-score
1,ATATGATG,0.183 (inactive)
2,ATGTAATA,0.383 (active)
3,TACATGCA,0.371 (active)
4,AACATGAT,≥ 0.424 (active)
5,CGTTAACA,0.164 (inactive)
6,ATATAGCC,0.0657 (inactive)
7,GACTTGCA,0.0909 (inactive)
8,AAACACTA,0.193 (inactive)
9,TCAGTACA,0.313 (active)
10,CTTATGTC,0.224 (inactive)
11,ACATCAAC,0.235 (inactive)
12,ATTAGTGA,0.107 (inactive)
13,ATTGTTTA,0.186 (inactive)
14,ACATGCAG,0.294 (inactive)
15,GTATGACA,0.312 (active)
16,AATCATGT,0.42 (active)
17,CCAAGTAC,0.0484 (inactive)
18,AGGTCAAA,-0.0266 (inactive)
19,TAACATCA,0.305 (inactive)
20,AATGTTCC,0.2 (inactive)
21,GTTGGATA,0.0774 (inactive)
22,ATCAGTCC,-0.143 (inactive)
